# Compound activity (PubChem BioAssay)
# An excerpt weighted towards active compounds, which were near 8% of everything screened.
# MARV entry inh: qHTS for Inhibitors of binding or entry into cells for Marburg Virus; Marburg virus pseudotype entry/binding inhibition, cell-based; Potency, µM (doses to about 49.2 µM), for the others: at the highest dose activity change, negative = inhibition, hits mostly inhibitors; hit rate 6.5% among 18,000
# Lassa entry: qHTS for Inhibitors of binding or entry into cells for Lassa Virus | hit rate 4.1% among 18,000 | Potency, µM (doses to about 49.2 µM), inactives show at the highest dose activity change, negative = inhibition, most hits filed as inhibitors | Lassa virus pseudotyped entry inhibition, cell-based qHTS
# Starred values were filed as active, the others as inactive; ? = inconclusive; nt = no result shown; ! = not active in a repeat; [ ] = another dose, or the depositor's remark. The call rests on the fitted dose curve; tested in HEK293 cells. On the % scale 0 is the no-effect control and ±100 the full control effect; potency means the concentration at half of the fitted maximal effect.
SMILES,MARV entry inh,Lassa entry
Cn1cc(CNC2CCN(c3cccc(NC(=O)c4cccnc4)c3)CC2)cn1,-17%,-6%
COc1cc(OC)c2c(-c3cccc(-c4ccc(N(C)C)cc4)c3)cc(=O)oc2c1,3.5µM*,?
CCOC(=O)CCC(=O)O[C@H]1[C@H](O[C@@H]2[C@@H](C)[C@H](O[C@H]3C[C@@](C)(OC)[C@@H](O)[C@H](C)O3)[C@@H](C)C(=O)O[C@H](CC)[C@@](C)(O)[C@H](O)[C@@H](C)C(=O)[C@H](C)C[C@@]2(C)O)O[C@H](C)C[C@@H]1N(C)C,8%,1%
OC1(c2ccc(Cl)c(C(F)(F)F)c2)CCN(CCCC(c2ccc(F)cc2)c2ccc(F)cc2)CC1,2.8µM*,11µM*
Cn1cnc2c(NCc3ccccc3)nc(NCCO)nc21,3%,-2%
NC(=O)Cc1ccccc1Oc1nccc(-c2c(-c3ccc(F)cc3)ncn2C2CCNCC2)n1,?,-30%
NCCCCCCNS(=O)(=O)c1cccc2ccccc12,9%,?
CC(=O)[O][Hg][c]1ccccc1,?,0.5µM*
Nc1ncc(-c2cccc(S(N)(=O)=O)c2)c2scc(-c3ccc(F)c(Cl)c3)c12,3.1µM*,?
Cc1cc(=O)oc2cc(OCc3cn(CC(=O)c4ccc(O)cc4)nn3)ccc12,22%,12%
COc1ccc(O[C@H]2C=C[C@@H](c3ccccc3)O[C@H]2COC(=O)CCC(C)=NO[C@@H]2O[C@H](COC(C)=O)[C@@H](OC(C)=O)[C@H](OC(C)=O)[C@@H]2OC(C)=O)cc1,-23%[8.59 µM],7%[8.59 µM]
COC[C@H]1CCCN1[C@H]1C[S+](=O)([O-])N[C@H]1COCc1ccccc1,36%,16%
C[C@@]12C(=O)OC(=O)[C@@]1(C)C1CCC2O1,3.5µM*,2µM*
Cn1cc(C(=O)OCC2CCN(CCNS(C)(=O)=O)CC2)c2ccccc21,?,2%
O=S1(=O)C=CCN1Cc1ccccc1,6%,38%
CN(C)CCCN1c2ccccc2Sc2ccccc21,7.1µM*,?
CCCCCC(=O)N1C[C@@H](O)[C@H](n2cc(COC(=O)c3ccccc3)nn2)C[C@H]1c1ccc(Cl)cc1,?,-18%
Fc1ccc(-c2ncn(C3CCNCC3)c2-c2ccnc(Oc3ccc(F)c(F)c3)n2)cc1,3.5µM*,?
N#CCCCS(=O)(=O)c1nnnn1-c1ccccc1,?,24%[8.59 µM]
CC(=O)OC1CC2C(C)(C)C(O)CC[C@@]2(C)C2CC[C@@]3(C)C(c4ccoc4)OC(=O)C4O[C@@]43[C@]12C (some centres not stated),13µM*,?
CC(C)(C)NC[C@@H](O)COc1cccc2[nH]c(C#N)cc12,2%,-3%
CCN1C(=O)NC(CCc2ccccc2)C(C(C)=O)=C1C (configuration not stated),-9%[8.59 µM],-12%[8.59 µM]
CCCCC(C)/C=C(C)/C=C(\C)C(=O)NC1=CC(O)(/C=C/C=C/C=C/C(=O)NC2=C(O)CCC2=O)C2OC2C1=O (configuration not stated),3.2µM*,7.1µM*
COC(=O)C1(C(=O)OC)C/C=C\C/C=C\c2ccccc2[C@@H]1C[N+](=O)[O-],4%,5%
COc1ccc(C(CCN2CCOCC2)c2c(OC)cc(OC)c3c(-c4ccccc4)cc(=O)oc23)cc1 (configuration not stated),22µM*,?
SMILES,MARV entry inh,Lassa entry
CCC(=O)Nc1ccc(C)c(-c2ccc(C(=O)NCC3CC3)cc2)c1,36%,-18%
CCCCCCCCOc1ccc(C(=O)c2ccccc2)c(O)c1,-2%,-20%
Nc1nc2c(ncn2C2OC(COC(=O)c3ccccc3)C(OC(=O)c3ccccc3)C2OC(=O)c2ccccc2)c(=O)[nH]1 (configuration not stated),-28%,11µM*
CC(NCCC(c1ccccc1)c1ccccc1)c1ccccc1 (configuration not stated),11µM*,?
COC1=C(C(=O)c2ccccc2)C(=O)[C@@]2(CC=C(C)C)C[C@H](C(=O)OCC(F)(F)F)C(C)(C)[C@@]1(CC=C(C)C)C2=O,33%[8.59 µM],2%[8.59 µM]
C=C(C)C[C@@]1(c2ccccc2)Oc2ccccc2C2=NCCN=C21,-21%[8.59 µM],7%[8.59 µM]
CC(C)n1cnc2c(NCc3ccccc3)nc(NCCO)nc21,12%,-4%
O=C(CO)[C@@H](O)[C@H](O)[C@H](O)CO,11%,-4%
CC(C)CON=C1C[C@@H](O)[C@@H](O)[C@@H]2[C@H]3C(=O)N(C[C@@H]4CCCO4)C(=O)[C@@H]3CC[C@H]12,-10%[8.59 µM],-8%[8.59 µM]
CC(Oc1cc(-n2cnc3ccc(OCC4CCN(C)CC4)cc32)sc1C(N)=O)c1ccccc1C(F)(F)F (configuration not stated),1.4µM*,nt
O=c1[nH]cnc2c1ncn2C1OC(CO)C(O)C1O (configuration not stated),9%,2%
COc1ccc2[nH]c3c(c2c1)CCN=C3C,?,5%[17.8 µM]
O=c1cc(-c2cccc(O)c2)oc2ccc(O)cc12,77%,?
c1csc(C2(N3CCCCC3)CCCCC2)c1,-10%,-2%
O=C(NCC1Cc2cc(F)cc(-c3cnccn3)c2O1)c1cccc(-c2ccccc2F)c1 (configuration not stated),-11%,?
CNC(=O)c1cc(Oc2ccc(NC(=O)Nc3ccc(Cl)c(C(F)(F)F)c3)cc2)ccn1,13µM*,7.9µM*
COC(=O)CC=C[C@@H](C)[C@@H](C=NOCC[C@@H]1C=C[C@H](OC(C)=O)[C@@H](COC(C)=O)O1)NS(=O)(=O)c1ccc(C)cc1,53%[8.59 µM],-19%[8.59 µM]
CN(C)c1ccc(C(=C2C=CC(=[N+](C)C)C=C2)c2ccc(N(C)C)cc2)cc1,1.4µM*,1.8µM*
C[C@H]1CC[C@H]2C(=O)N[C@H](Cc3ccccc3)C(=O)N2[C@H]1c1ccccc1,-17%[8.59 µM],9%[8.59 µM]
CCCCCCN1C[C@H](O)[C@@H](n2cc(C3CC3)nn2)C[C@H]1c1ccc(Cl)cc1,?,-32%
NC[C@@H]1O[C@H](O[C@H]2[C@@H](O)[C@H](O[C@@H]3[C@@H](O)[C@H](N)C[C@H](N)[C@H]3O[C@H]3O[C@H](CN)[C@@H](O)[C@H](O)[C@H]3N)O[C@@H]2CO)[C@H](N)[C@@H](O)[C@@H]1O,8%,-5%
C[C@H]1CCCC(=O)CCC/C=C/c2c(O)cc(O)cc2C(=O)O1,-30%,-16%
CCCCCCN1C[C@H](O)[C@@H](n2cc(-c3ccc(F)cc3)nn2)C[C@H]1c1ccccc1,?,-27%
COC(=O)/C(C)=C\CC12OC(C)(C)C3CC(C=C4C(=O)c5c(OC)c6c(c(CC=C(C)C)c5OC431)OC(C)(CCC=C(C)C)C=C6)C2=O (configuration not stated),2.8µM*,4.5µM*
COc1cc(CN2CCN(CCCSc3cc(C(C)(C)C)c(O)c(C(C)(C)C)c3)CC2)cc(OC)c1OC,2.8µM*,20µM*
SMILES,MARV entry inh,Lassa entry
N#Cc1cccc(-c2nc(N3CCNCC3)c3ccccc3n2)c1,16µM*,-1%
CC(C)(C)c1nc(-c2ccccc2)oc1Nc1ccc2ccccc2c1,-24%[8.59 µM],31%[8.59 µM]
COC(=O)C1=C(C)NC(C)=C(C(=O)OCCN(C)Cc2ccccc2)C1c1cccc([N+](=O)[O-])c1 (configuration not stated),11µM*,25µM*!
C[C@@H]1CC[C@H]2C(=O)N(Cc3cccc([N+](=O)[O-])c3)C[C@H](O)CN2[C@@H]1c1cccc(Br)c1,-10%[8.59 µM],nt
Cc1ncc2c(c1CNC(=O)c1ccccc1F)CCN(C(=O)c1[nH]c3ccc(Cl)cc3c1C)C2,?,10µM*
CCN1C(=O)NC(c2cccc(C(F)(F)F)c2)C(C(C)=O)=C1C (configuration not stated),12%[8.59 µM],-4%[8.59 µM]
N#Cc1c(NC(=O)c2ccc(F)cc2)sc2c1CCCC2,49%,21%
CCOC(=O)C(CCc1ccccc1)NC1CCc2ccccc2N(CC(=O)O)C1=O (configuration not stated),3%,-1%
CCC(=C(CC)c1ccc(O)cc1)c1ccc(O)cc1,?,6.3µM*
O=C(CCCN1CCN(c2ccc(F)cc2)CC1)NC1c2ccccc2CSc2ccccc21 (configuration not stated),14µM*,-29%
CC(=O)c1ccc(-c2c(C)cc3oc(=O)cc(-c4ccccc4)c3c2C)cc1,-18%,?
Oc1ccc2[nH]cc(CCCCN3CC=C(c4ccccc4)CC3)c2c1,20µM*,-16%
